Active and inactive are the calls of the source.
Legend:
[1] = test system: Plasmodium falciparum Sir2 (PF13_0152, Sir2A); experiment: pfSir2 binders on small-molecule microarrays, primary screen, biochemical, small-molecule microarray, 635 nm fluorescence (AID 1098); conditions: small-molecule microarray binding, fluorescence 635 nm; higher = more signal;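 further: score merges spot fluorescence intensity with its signal-to-noise ratio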
[2] = small-molecule microarray binders of probe aDKK1, primary screen, biochemical, biotinylated probe, 635/667 nm fluorescence (AID 1099); conditions: higher = more signal;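 further: score merges 667nm spot fluorescence with signal to noise across triplicate slides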
[3] = small-molecule microarray binders of probe aCHRDL2, primary screen, biochemical, biotinylated probe, 635/667 nm fluorescence (AID 1100); conditions: higher = more signal
[4] = splicing luciferase reporter signal modulators, primary screen, spliceosome inhibition project, cell-based, HEK293, splice +/- reporter (AID 1101); conditions: luminescence, 24 h, higher = more signal, called active from +8 up or from −8 down;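 further: HEK293 cells carrying a splicing-competent luciferase reporter gene; test concentration not given here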
[5] = target: Fibroblast growth factor 10 (Homo sapiens) (UniProt O15520); experiment: FGF10 binders on small-molecule microarrays, primary screen, biochemical, small-molecule microarray, 635 nm fluorescence (AID 1102); conditions: FGF10 binding, fluorescence 635 nm, higher = more signal
Chain of Fibroblast growth factor 10 (Homo sapiens) (O15520 whole entry, looked up): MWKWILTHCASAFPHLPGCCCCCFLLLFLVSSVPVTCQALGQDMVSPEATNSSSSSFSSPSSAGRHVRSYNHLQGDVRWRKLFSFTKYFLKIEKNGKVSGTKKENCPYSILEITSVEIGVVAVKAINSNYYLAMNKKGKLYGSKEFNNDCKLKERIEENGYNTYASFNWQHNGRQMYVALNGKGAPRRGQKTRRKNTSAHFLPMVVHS

[6] = test system: glycogen synthase kinase-3 (GSK3A per assay name; protocol says GSK3B); experiment: GSK3 binders on small-molecule microarrays, primary screen, biochemical, small-molecule microarray, 635 nm fluorescence, GSK3A (AID 1103); conditions: small-molecule microarray binding, fluorescence 635 nm; higher = more signal; further: the record names both GSK3A and GSK3B
[7] = target: Epidermal growth factor receptor (Homo sapiens) (UniProt P00533); experiment: EGFR binders on small-molecule microarrays, primary screen, biochemical, small-molecule microarray, 635 nm fluorescence (AID 1104); conditions: EGFR binding, higher = more signal;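 further: score merges 667 nm emission intensity with spot signal to noise over triplicate slides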
Chain of Epidermal growth factor receptor (Homo sapiens) (P00533 whole entry, looked up): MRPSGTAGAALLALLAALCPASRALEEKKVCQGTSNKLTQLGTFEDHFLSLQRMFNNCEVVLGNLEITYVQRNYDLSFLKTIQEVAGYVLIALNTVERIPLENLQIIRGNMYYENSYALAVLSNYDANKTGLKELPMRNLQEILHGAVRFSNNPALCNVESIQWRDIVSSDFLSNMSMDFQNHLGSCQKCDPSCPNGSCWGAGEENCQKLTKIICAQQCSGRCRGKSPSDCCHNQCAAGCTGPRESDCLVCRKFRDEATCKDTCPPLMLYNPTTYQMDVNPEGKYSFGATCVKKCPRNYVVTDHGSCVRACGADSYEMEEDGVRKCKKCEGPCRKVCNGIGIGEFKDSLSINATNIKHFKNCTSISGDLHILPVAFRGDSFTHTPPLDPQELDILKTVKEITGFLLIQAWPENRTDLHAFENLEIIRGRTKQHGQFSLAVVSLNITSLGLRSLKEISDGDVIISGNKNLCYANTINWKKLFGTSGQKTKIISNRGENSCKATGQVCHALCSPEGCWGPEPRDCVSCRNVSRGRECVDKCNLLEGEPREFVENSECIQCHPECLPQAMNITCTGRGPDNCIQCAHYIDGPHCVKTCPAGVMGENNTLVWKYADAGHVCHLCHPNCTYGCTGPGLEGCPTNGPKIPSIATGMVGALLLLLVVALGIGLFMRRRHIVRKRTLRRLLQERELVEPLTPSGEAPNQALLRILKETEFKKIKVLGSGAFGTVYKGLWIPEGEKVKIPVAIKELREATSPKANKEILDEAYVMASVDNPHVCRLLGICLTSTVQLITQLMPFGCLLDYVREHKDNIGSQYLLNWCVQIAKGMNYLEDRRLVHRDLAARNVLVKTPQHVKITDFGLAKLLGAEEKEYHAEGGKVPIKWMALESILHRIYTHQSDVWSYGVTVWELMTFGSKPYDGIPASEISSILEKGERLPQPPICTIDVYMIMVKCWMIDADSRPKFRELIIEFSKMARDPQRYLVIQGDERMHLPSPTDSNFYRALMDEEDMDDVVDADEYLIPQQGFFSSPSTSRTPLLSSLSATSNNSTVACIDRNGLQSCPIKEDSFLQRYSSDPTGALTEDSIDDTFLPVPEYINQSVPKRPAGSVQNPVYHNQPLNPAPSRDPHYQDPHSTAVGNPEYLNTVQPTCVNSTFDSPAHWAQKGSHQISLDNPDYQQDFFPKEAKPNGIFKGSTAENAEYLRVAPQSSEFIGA

[8] = target: Follistatin-related protein 3 (Homo sapiens) (UniProt O95633); experiment: FSTL3 binders on small-molecule microarrays, primary screen, biochemical, small-molecule microarray, 635 nm fluorescence (AID 1105); conditions: FSTL3 binding, higher = more signal;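 further: score merges emission near 667 nm and signal to noise per printed spot across three slides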
Chain of Follistatin-related protein 3 (Homo sapiens) (O95633 whole entry, looked up): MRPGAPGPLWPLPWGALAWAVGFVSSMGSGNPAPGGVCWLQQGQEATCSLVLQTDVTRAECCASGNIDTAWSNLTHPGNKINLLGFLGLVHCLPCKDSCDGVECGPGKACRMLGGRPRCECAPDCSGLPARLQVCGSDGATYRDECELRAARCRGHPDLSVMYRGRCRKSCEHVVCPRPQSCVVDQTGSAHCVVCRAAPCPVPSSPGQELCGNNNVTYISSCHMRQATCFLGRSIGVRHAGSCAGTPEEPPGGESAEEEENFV

[9] = target: Dickkopf-related protein 1 (Homo sapiens) (UniProt O94907); experiment: DKK1 binders on small-molecule microarrays, primary screen, biochemical, small-molecule microarray, 635 nm fluorescence scan (AID 1106); conditions: DKK1 binding, higher = more signal;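 further: score merges emission near 667 nm with signal to noise over three replicate slides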
Chain of Dickkopf-related protein 1 (Homo sapiens) (O94907 whole entry, looked up): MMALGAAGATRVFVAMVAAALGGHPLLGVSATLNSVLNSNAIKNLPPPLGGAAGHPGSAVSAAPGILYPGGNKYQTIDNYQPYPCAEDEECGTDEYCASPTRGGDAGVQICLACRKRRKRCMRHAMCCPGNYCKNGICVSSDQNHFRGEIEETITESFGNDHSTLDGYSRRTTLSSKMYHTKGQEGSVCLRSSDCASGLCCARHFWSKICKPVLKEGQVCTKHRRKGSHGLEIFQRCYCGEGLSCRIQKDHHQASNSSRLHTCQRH

[10] = test system: Inhibin beta A chain (activin A); experiment: INHBA (activin A) binders on microarrays, primary screen, biochemical, small-molecule microarray, 635 nm fluorescence scan (AID 1107); conditions: small-molecule microarray binding, higher = more signal;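 further: mouse activin A protein probed at 4.33 µg/mL on printed slides; score merges bound-protein fluorescence near 667 nm with spot signal-to-noise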
[11] = test system: Human papillomavirus type 1a protein E7 (residues 44-93); experiment: HPV1a E7 fragment binders on microarrays, primary screen, biochemical, small-molecule microarray, residues 44-93, 635 nm fluorescence (AID 1108); conditions: small-molecule microarray binding, fluorescence 635 nm; higher = more signal;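 further: E7 fragment applied at 1 µg/mL in TBST for 1 h at 4 C; score combines spot fluorescence with its signal to noise ratio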
[12] = modulators of HCV replicon luciferase signal, primary screen, HCV replication inhibitor project, Huh7 cells, luciferase reporter (AID 1109); conditions: 48 h, higher = more signal;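 further: huh7 hepatoma cells harbouring a luciferase neomycin HCV replicon reporter; luciferase luminescence as measure of HCV replicon replication; test concentration not given here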
[13] = target: Left-right determination factor 2 (Homo sapiens) (UniProt O00292); experiment: LEFTY2 binders on small-molecule microarrays, primary screen, biochemical, small-molecule microarray, 635 nm fluorescence scan (AID 1110); conditions: LEFTY2 binding, higher = more signal
Chain of Left-right determination factor 2 (Homo sapiens) (O00292 whole entry, looked up): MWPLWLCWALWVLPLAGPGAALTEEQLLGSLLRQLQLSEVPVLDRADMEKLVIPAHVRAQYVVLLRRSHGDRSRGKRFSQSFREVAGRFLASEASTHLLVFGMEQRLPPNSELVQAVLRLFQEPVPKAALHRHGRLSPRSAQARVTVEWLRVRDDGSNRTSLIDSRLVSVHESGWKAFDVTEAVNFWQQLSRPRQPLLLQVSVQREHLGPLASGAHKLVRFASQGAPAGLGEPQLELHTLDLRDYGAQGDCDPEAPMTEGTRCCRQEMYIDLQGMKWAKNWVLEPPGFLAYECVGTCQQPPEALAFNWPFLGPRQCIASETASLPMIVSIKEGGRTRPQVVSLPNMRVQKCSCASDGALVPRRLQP

[14] = target: Calmodulin-1 (Homo sapiens) (UniProt P0DP23); experiment: CALM1 binders on microarrays, EGTA buffer, profiling panel, biochemical, small-molecule microarray, Cy5-labelled CALM1 (AID 1111); conditions: Cy5-CALM1 binding fluorescence, higher = more signal;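 further: labelled calmodulin applied in Tris saline Tween buffer holding calcium plus EGTA and DTT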
[15] = target: Calmodulin-1 (Homo sapiens) (UniProt P0DP23); experiment: calcium-bound CALM1 binders on microarrays, profiling panel, artefact control for SMM control-protein annotation, biochemical, small-molecule microarray, Cy5-labelled CALM1, plus calcium (AID 1112); conditions: Cy5-CALM1 binding fluorescence, higher = more signal;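 further: score merges spot fluorescence with signal to noise from triplicate slides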
[16] = small-molecule microarray binders of probe aWnt5a, primary screen, biochemical, biotinylated probe, 635/667 nm fluorescence (AID 1113); conditions: higher = more signal;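 further: score merges 667 nm fluorescence intensity with signal-to-noise per printed feature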
[17] = small-molecule microarray binders of probe aShh, primary screen, biochemical, biotinylated probe, 635/667 nm fluorescence (AID 1114); conditions: higher = more signal;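 further: probe is biotin-labelled aShh protein from a stem cell growth factor screen; measures binding of labelled protein to compounds printed on the slide; score merges feature fluorescence at 667 nm with signal-to-noise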
[18] = small-molecule microarray binders of probe aNog, primary screen, biochemical, biotinylated probe, 635/667 nm fluorescence (AID 1115); conditions: higher = more signal;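 further: probe is biotinylated aNog protein used at 0.15 µg/mL for 1 h at 4 C; z-score combines 667 nm fluorescence of each spot with its signal to noise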
[19] = target: Torsin-1A-interacting protein 1 (Homo sapiens) (UniProt Q5JTV8); experiment: LAP1 binders from COS7 cell lysate, primary screen, small-molecule microarray, 635/667 nm fluorescence (AID 1116); conditions: COS7-hLAP1 lysate binding, 635 nm fluorescence, higher = more signal
Chain of Torsin-1A-interacting protein 1 (Homo sapiens) (Q5JTV8 whole entry, looked up): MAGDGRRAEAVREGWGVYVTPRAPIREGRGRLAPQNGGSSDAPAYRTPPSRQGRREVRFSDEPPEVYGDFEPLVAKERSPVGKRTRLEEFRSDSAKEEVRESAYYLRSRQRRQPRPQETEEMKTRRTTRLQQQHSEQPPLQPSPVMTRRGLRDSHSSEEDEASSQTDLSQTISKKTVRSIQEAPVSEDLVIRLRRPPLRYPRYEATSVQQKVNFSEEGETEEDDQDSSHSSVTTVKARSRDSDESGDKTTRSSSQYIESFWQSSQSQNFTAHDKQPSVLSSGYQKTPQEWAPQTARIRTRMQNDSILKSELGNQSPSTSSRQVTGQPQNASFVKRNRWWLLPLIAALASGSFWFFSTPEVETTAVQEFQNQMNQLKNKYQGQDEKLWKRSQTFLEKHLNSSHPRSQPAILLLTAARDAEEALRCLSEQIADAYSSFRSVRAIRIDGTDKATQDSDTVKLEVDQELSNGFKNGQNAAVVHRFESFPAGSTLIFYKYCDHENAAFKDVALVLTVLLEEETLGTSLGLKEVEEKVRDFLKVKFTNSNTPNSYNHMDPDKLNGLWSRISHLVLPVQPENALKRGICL

[20] = target: Alpha-bungarotoxin (Bungarus multicinctus) (UniProt P60615); experiment: alpha-bungarotoxin binders on microarray, profiling panel, artefact control for SMM control protein annotation, biochemical, small-molecule microarray, Alexa647 label, 635/667 nm fluorescence (AID 1117); conditions: alpha-BTX-A647 binding fluorescence, higher = more signal
Chain of Alpha-bungarotoxin (Bungarus multicinctus) (P60615 whole entry, looked up): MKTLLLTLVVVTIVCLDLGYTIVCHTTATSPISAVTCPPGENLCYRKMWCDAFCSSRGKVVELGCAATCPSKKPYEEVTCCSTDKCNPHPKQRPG

SMILES | composite z-score [1] | composite z-score [2] | composite z-score [3] | z-score [4] | composite z-score [5] | composite z-score [6] | composite z-score [7] | composite z-score [8] | composite z-score [9] | composite z-score [10] | composite z-score [11] | z-score [12] | composite z-score [13] | composite z-score [14] | composite z-score [15] | composite z-score [16] | composite z-score [17] | composite z-score [18] | composite z-score [19] | composite z-score [20]
CCOC(=O)C[C@H]1[C@H](OC(=O)Cc2ccc3c(c2)OCO3)[C@@H](NC(=O)c2ccc3ccccc3c2)c2cc(OCCCO)ccc2N1C(=O)c1ccc2ccccc2n1 | 0.114 | -0.0522 | -0.0322 | -3.47 (inactive) | 0.18 | 0.0646 | 0.118 | 0.161 | 0.121 | 0.0739 | -0.13 | -1.43 | 0.0822 | 1.05 | 0.691 | -0.124 | -0.0769 | -0.171 | 1.15 | 1.15
COCCCNC(=O)[C@@]1(Cc2ccccc2CN=[N+]=[N-])COC(c2ccc(OCCCO)cc2)=N1 | 1.59 | 1.28 | 1.39 | -0.807 (inactive) | 1.38 | 0.266 | -0.474 | -0.0087 | -1.58 | 0.731 | 0.989 | -1.97 | -0.645 | 1.78 | 0.96 | 0.299 | 0.454 | 1.75 | 2.45 | 0.911
CCOC(=O)C[C@H]1[C@H](OC(=O)c2ccc(-c3ccccc3)cc2)[C@@H](NC(=O)C2CCCCC2)c2cc(OCCCO)ccc2N1C(=O)c1ccc2ccccc2n1 | 0.13 | 0.414 | 0.111 | -1.65 (inactive) | 0.651 | 0.708 | 0.0502 | 0.392 | 1.12 | -0.167 | 1.19 | -0.241 | 0.197 | 1.24 | 0.854 | 0.0102 | -0.0133 | 0.037 | 0.729 | 0.608
C=C(/C(=C/C[C@H](OC(=O)c1ccncc1)c1cccc(OCCO)c1)c1cc(C(=O)OC)ccc1OC)C(C)C | 0.903 | 0.235 | 0.569 | -1.63 (inactive) | 0.493 | -0.129 | -0.763 | -0.127 | -0.227 | 0.639 | 0.0251 | -1.86 | -0.107 | -0.193 | -0.808 | -0.169 | -0.0035 | 0.0866 | -0.142 | 0.288
CCCNC(=O)[C@@H]1c2ccccc2C(=O)N(Cc2cc(C(F)(F)F)cc(C(F)(F)F)c2)[C@H]1c1ccc(CO)cc1 | 1.23 | 0.829 | 0.803 | -0.443 (inactive) | 0.238 | 0.459 | -0.112 | 0.268 | -0.196 | 0.0686 | 0.35 | -0.392 | -0.402 | 0.394 | 0.544 | -0.146 | 0.188 | 0.527 | 0.238 | 1.22
Cc1ccc(S[C@]2(C(=O)NCC(C)C)CC(=O)N(C(C)C)[C@@H]2c2ccc(CO)cc2)cc1 | 0.0739 | 0.457 | 0.696 | -0.982 (inactive) | -0.475 | -0.771 | -0.33 | -0.196 | -0.574 | 0.727 | -0.962 | -0.725 | -0.594 | -0.886 | 0.134 | -0.124 | -0.137 | -0.163 | 0.623 | -1.11
CC(C)C(CO)N1C(=O)[C@@H]2C3C(=O)OCCC/C=C\[C@H]3OC23C=CCN(C(C)C)C(=O)[C@@H]13 (stereo not given in full) | 1.86 | -0.191 | 0.481 | -0.895 (inactive) | -0.547 | -0.875 | -1.2 | -0.826 | -0.868 | 0.968 | -0.359 | -0.069 | -0.73 | -0.467 | -0.14 | -0.221 | -0.0035 | 0.0599 | 1.69 | -1.61
NC(=O)NCC#Cc1ccc2c(c1)[C@]1(C(=O)N2)[C@H](c2ccc(OCCO)cc2)N2[C@H](c3ccccc3)[C@H](c3ccccc3)OC(=O)[C@H]2[C@@H]1C(=O)Nc1nc2ccccc2s1 | 0.0284 | 0.918 | 1.2 | -1 (inactive) | 0.178 | -0.282 | -0.345 | 0.224 | -0.463 | 1.35 | -0.107 | -0.495 | -0.64 | 0.728 | 0.789 | -0.184 | 0.046 | 0.339 | 0.173 | 1.03
O=C(NO)[C@]1(Cc2ccccc2)N=C(c2ccc(OCCCO)cc2)O[C@@H]1c1ccccc1 | 1.3 | 0.256 | 0.694 | -4.02 (inactive) | -0.227 | -0.371 | -0.637 | 0.262 | -0.546 | -0.169 | -0.281 | -1.73 | -0.79 | -0.271 | 0.309 | -0.377 | 0.157 | 0.168 | 0.395 | 2.41
CCN(CC)c1ccc(N2CC=CC34O[C@@H]5C=CCOC(=O)[C@@H]5[C@H]3C(=O)N(C(C)CO)[C@@H]4C2=O)cc1 (stereo not given in full) | -0.928 | 0.0831 | 0.495 | -0.405 (inactive) | -0.749 | -2.21 | -1.5 | -1.5 | -1.01 | 0.509 | -1.09 | -0.533 | -1.21 | -1.1 | -0.201 | -0.154 | -0.153 | 0.166 | -0.438 | 0.0517
